# Measured values as given in PubChem BioAssay AID1159580 (chemical genetic matrix, 2015).
# Several values for one entry are separate records, joined by “and”; a condition that tells them apart may be missing. Identical values can stand only once. Out of some 5,500 compounds screened, about 2,000 (36%) were called active. Another 18% or so got no clear call; they are omitted. The list shows a part of the results. Unmarked numbers belong to inactive results. Cut-off read from the data, not from the text of the source: active = normalized growth mostly below about 0.91 (no sharp cut-off); inconclusive = no clear call, values can overlap the other calls; inactive = mostly above about 0.92.
# Experiment: chemical genetic growth profiling, strain panel (AID 1159580);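 note: tested at 20 µM; growth read once vehicle control cultures reached saturation at 30 °C; 1 = growth at the plate median or of vehicle wells; lower values mean less growth of the strain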
# Conditions: S. cerevisiae deletion strains, growth OD
smiles,measurement,setting,value
c1ccc2c(c1)CN1CCCC1=N2,normalized growth,"locus YAL021C, strain ccr4, stronger effect = lower value",0.998
same,normalized growth,"locus YAL026C, strain drs2, stronger effect = lower value",1
same,normalized growth,"locus YAL030W, strain snc1, stronger effect = lower value",1
same,normalized growth,"locus YBL061C, strain skt5, stronger effect = lower value",0.999
same,normalized growth,"locus YBR009C, strain hhf1, stronger effect = lower value",0.987
same,normalized growth,"locus YBR021W, strain FUR4, stronger effect = lower value",1.19 [resistant] (active)
same,normalized growth,"locus YBR023C, strain chs3, stronger effect = lower value",1
same,normalized growth,"locus YBR171W, strain sec66, stronger effect = lower value",1
same,normalized growth,"locus YBR229C, strain ROT2, stronger effect = lower value",1.01
same,normalized growth,"locus YBR231C, strain swc5, stronger effect = lower value",0.997
same,normalized growth,"locus YBR279W, strain paf1, stronger effect = lower value",0.996
same,normalized growth,"locus YCL011C, strain gbp2, stronger effect = lower value",1.01
same,normalized growth,"locus YCL016C, strain dcc1, stronger effect = lower value",0.997
same,normalized growth,"locus YCL029C, strain bik1, stronger effect = lower value",0.972
same,normalized growth,"locus YCL061C, strain MRC1, stronger effect = lower value",1.01
same,normalized growth,"locus YCL069W, strain vba3, stronger effect = lower value",1
same,normalized growth,"locus YCR088W, strain abp1, stronger effect = lower value",0.998
same,normalized growth,"locus YDL005C, strain med2, stronger effect = lower value",0.993
same,normalized growth,"locus YDL035C, strain GPR1, stronger effect = lower value",1.03
same,normalized growth,"locus YDL040C, strain nat1, stronger effect = lower value",1
same,normalized growth,"locus YDL074C, strain BRE1, stronger effect = lower value",1.01
same,normalized growth,"locus YDL101C, strain DUN1, stronger effect = lower value",0.99
same,normalized growth,"locus YDL134C, strain PPH21, stronger effect = lower value",1.01
same,normalized growth,"locus YDL185W, strain tfp1, stronger effect = lower value",0.971
same,normalized growth,"locus YDL192W, strain arf1, stronger effect = lower value",0.985
same,normalized growth,"locus YDR001C, strain nth1, stronger effect = lower value",0.992
same,normalized growth,"locus YDR069C, strain doa4, stronger effect = lower value",1
same,normalized growth,"locus YDR101C, strain arx1, stronger effect = lower value",0.978
same,normalized growth,"locus YDR137W, strain rgp1, stronger effect = lower value",1.01
same,normalized growth,"locus YDR150W, strain NUM1, stronger effect = lower value",0.998
same,normalized growth,"locus YDR159W, strain sac3, stronger effect = lower value",0.991
same,normalized growth,"locus YDR162C, strain NBP2, stronger effect = lower value",1.02
same,normalized growth,"locus YDR195W, strain ref2",0.968
same,normalized growth,"locus YDR297W, strain sur2, stronger effect = lower value",1
same,normalized growth,"locus YDR318W, strain mcm21, stronger effect = lower value",0.988
same,normalized growth,"locus YDR334W, strain swr1, stronger effect = lower value",0.999
same,normalized growth,"locus YDR335W, strain msn5, stronger effect = lower value",1.01
same,normalized growth,"locus YDR388W, stronger effect = lower value",0.989
same,normalized growth,"locus YDR392W, strain spt3, stronger effect = lower value",0.919
same,normalized growth,"locus YDR502C, strain sam2, stronger effect = lower value",0.988
same,normalized growth,"locus YEL003W, strain gim4, stronger effect = lower value",0.999
same,normalized growth,"locus YEL037C, strain rad23, stronger effect = lower value",0.999
same,normalized growth,"locus YEL061C, strain CIN8 (second series), stronger effect = lower value",0.996
same,normalized growth,"locus YEL061C, strain CIN8, stronger effect = lower value",1
same,normalized growth,"locus YER015W, strain faa2, stronger effect = lower value",0.998
same,normalized growth,"locus YER016W, strain bim1, stronger effect = lower value",1
same,normalized growth,"locus YER110C, stronger effect = lower value",0.967
same,normalized growth,"locus YER111C, strain swi4, stronger effect = lower value",1
same,normalized growth,"locus YER155C, strain BEM2 (second series), stronger effect = lower value",1
same,normalized growth,"locus YER155C, strain BEM2, stronger effect = lower value",0.993
same,normalized growth,"locus YER167W, strain BCK2, stronger effect = lower value",1
same,normalized growth,"locus YFR010W, strain ubp6, stronger effect = lower value",1
same,normalized growth,"locus YGL078C, strain dbp3, stronger effect = lower value",0.993
same,normalized growth,"locus YGL086W, strain mad1, stronger effect = lower value",0.967
same,normalized growth,"locus YGL167C, strain pmr1, stronger effect = lower value",0.995
same,normalized growth,"locus YGL173C, strain kem1, stronger effect = lower value",0.997
same,normalized growth,"locus YGL227W, strain vid30, stronger effect = lower value",0.993
same,normalized growth,"locus YGL240W, strain doc1, stronger effect = lower value",1.01
same,normalized growth,"locus YGL248W, strain PDE1, stronger effect = lower value",1
same,normalized growth,"locus YGL253W, strain hxk2, stronger effect = lower value",1
same,normalized growth,"locus YGR078C, strain PAC10, stronger effect = lower value",1.01
same,normalized growth,"locus YGR135W, strain pre9, stronger effect = lower value",0.998
same,normalized growth,"locus YGR229C, strain SMI1, stronger effect = lower value",1.03
same,normalized growth,"locus YGR252W, strain gcn5, stronger effect = lower value",1.1
same,normalized growth,"locus YHR013C, strain ard1, stronger effect = lower value",0.983
same,normalized growth,"locus YHR027C, strain rpn1, stronger effect = lower value",1.01
same,normalized growth,"locus YHR030C, strain SLT2, stronger effect = lower value",1.01 and 0.994
same,normalized growth,"locus YHR079C, strain IRE1 (second series), stronger effect = lower value",0.97
same,normalized growth,"locus YHR079C, strain IRE1, stronger effect = lower value",1.02
same,normalized growth,"locus YHR094C, strain hxt1, stronger effect = lower value",0.991
same,normalized growth,"locus YHR129C, strain ARP1, stronger effect = lower value",0.995
same,normalized growth,"locus YHR142W, strain chs7, stronger effect = lower value",1.01
same,normalized growth,"locus YHR200W, strain rpn10, stronger effect = lower value",0.979
same,normalized growth,"locus YIL066C, strain RNR3, stronger effect = lower value",1.01
same,normalized growth,"locus YIL073C, strain SPO22, stronger effect = lower value",0.906
same,normalized growth,"locus YIL125W, strain kgd1, stronger effect = lower value",0.989
same,normalized growth,"locus YIR030C, strain dcg1, stronger effect = lower value",0.985
same,normalized growth,"locus YJL092W, strain hpr5, stronger effect = lower value",0.995
same,normalized growth,"locus YJL095W, strain BCK1 (second series), stronger effect = lower value",1
same,normalized growth,"locus YJL095W, strain BCK1, stronger effect = lower value",1 and 0.988
same,normalized growth,"locus YJL115W, strain asf1, stronger effect = lower value",1
same,normalized growth,"locus YJL129C, strain trk1, stronger effect = lower value",1.01
same,normalized growth,"locus YJL134W, strain LCB3, stronger effect = lower value",1.01
same,normalized growth,"locus YJL154C, strain vps35, stronger effect = lower value",0.996
same,normalized growth,"locus YJL164C, strain tpk1, stronger effect = lower value",1.01
same,normalized growth,"locus YJL166W, strain qcr8, stronger effect = lower value",1
same,normalized growth,"locus YJL168C, strain set2, stronger effect = lower value",0.98
same,normalized growth,"locus YJL187C, strain SWE1 (second series), stronger effect = lower value",0.99
same,normalized growth,"locus YJL187C, strain SWE1, stronger effect = lower value",1
same,normalized growth,"locus YJR043C, strain POL32, stronger effect = lower value",1.06
same,normalized growth,"locus YJR066W, strain TOR1, stronger effect = lower value",0.989
same,normalized growth,"locus YKL009W, strain mrt4, stronger effect = lower value",0.955
same,normalized growth,"locus YKL068W, stronger effect = lower value",0.984
same,normalized growth,"locus YKL085W, strain MDH1 (second series), stronger effect = lower value",0.981
same,normalized growth,"locus YKL085W, strain MDH1, stronger effect = lower value",0.981
same,normalized growth,"locus YKL160W, strain elf1, stronger effect = lower value",1
same,normalized growth,"locus YKL190W, strain CNB1, stronger effect = lower value",1.01
same,normalized growth,"locus YKR001C, strain vps1, stronger effect = lower value",0.98
same,normalized growth,"locus YKR026C, strain gcn3, stronger effect = lower value",0.992
same,normalized growth,"locus YKR091W, strain srl3, stronger effect = lower value",0.994
same,normalized growth,"locus YLL001W, strain dnm1, stronger effect = lower value",0.988
same,normalized growth,"locus YLL026W, stronger effect = lower value",0.996
same,normalized growth,"locus YLL041C, strain sdh2, stronger effect = lower value",0.996
same,normalized growth,"locus YLR027C, strain aat2, stronger effect = lower value",1.01
same,normalized growth,"locus YLR039C, strain RIC1, stronger effect = lower value",1.01
same,normalized growth,"locus YLR058C, strain SHM2, stronger effect = lower value",1
same,normalized growth,"locus YLR102C, strain apc9, stronger effect = lower value",0.981
same,normalized growth,"locus YLR113W, strain HOG1, stronger effect = lower value",0.973
same,normalized growth,"locus YLR221C, strain rsa3, stronger effect = lower value",0.999
same,normalized growth,"locus YLR258W, strain gsy2, stronger effect = lower value",1
same,normalized growth,"locus YLR262C, strain YPT6 (second series), stronger effect = lower value",1.02
same,normalized growth,"locus YLR262C, strain YPT6, stronger effect = lower value",1.04
same,normalized growth,"locus YLR268W, strain sec22, stronger effect = lower value",0.951
same,normalized growth,"locus YLR320W, strain mms22, stronger effect = lower value",1.01
same,normalized growth,"locus YLR330W, strain CHS5, stronger effect = lower value",0.996
same,normalized growth,"locus YLR342W, strain FKS1 (second series), stronger effect = lower value",1.08
same,normalized growth,"locus YLR342W, strain FKS1, stronger effect = lower value",1.01
same,normalized growth,"locus YLR357W, strain rsc2, stronger effect = lower value",0.991
same,normalized growth,"locus YLR370C, strain arc18, stronger effect = lower value",1.01
same,normalized growth,"locus YLR371W, strain rom2, stronger effect = lower value",0.965
same,normalized growth,"locus YLR384C, strain iki3, stronger effect = lower value",0.988
same,normalized growth,"locus YLR418C, strain cdc73, stronger effect = lower value",1
same,normalized growth,"locus YML016C, strain PPZ1, stronger effect = lower value",1
same,normalized growth,"locus YML032C, strain rad52, stronger effect = lower value",1.01
same,normalized growth,"locus YML120C, strain ndi1, stronger effect = lower value",1.01
same,normalized growth,"locus YML124C, strain tub3, stronger effect = lower value",1
same,normalized growth,"locus YMR058W, strain fet3, stronger effect = lower value",1
same,normalized growth,"locus YMR078C, strain ctf18, stronger effect = lower value",0.959
same,normalized growth,"locus YMR125W, strain sto1, stronger effect = lower value",1.01
same,normalized growth,"locus YMR129W, stronger effect = lower value",0.976
same,normalized growth,"locus YMR205C, strain PFK2, stronger effect = lower value",0.99
same,normalized growth,"locus YMR223W, strain ubp8, stronger effect = lower value",0.992
same,normalized growth,"locus YMR231W, strain pep5, stronger effect = lower value",0.996
same,normalized growth,"locus YMR263W, strain SAP30, stronger effect = lower value",0.991
same,normalized growth,"locus YMR307W, strain GAS1, stronger effect = lower value",1.21
same,normalized growth,"locus YNL067W, strain RPL9B, stronger effect = lower value",0.979
same,normalized growth,"locus YNL071W, strain lat1, stronger effect = lower value",1.01
same,normalized growth,"locus YNL153C, strain GIM3, stronger effect = lower value",1
same,normalized growth,"locus YNL183C, strain NPR1, stronger effect = lower value",0.967
same,normalized growth,"locus YNL209W, strain ssb2, stronger effect = lower value",1
same,normalized growth,"locus YNL233W, strain BNI4, stronger effect = lower value",1
same,normalized growth,"locus YNL248C, strain rpa49, stronger effect = lower value",1.01
same,normalized growth,"locus YNL250W, strain rad50, stronger effect = lower value",0.937
same,normalized growth,"locus YNL271C, strain bni1, stronger effect = lower value",0.989
same,normalized growth,"locus YNL298W, strain CLA4, stronger effect = lower value",0.996
same,normalized growth,"locus YNL307C, strain MCK1, stronger effect = lower value",0.972
same,normalized growth,"locus YNL322C, strain KRE1 (second series), stronger effect = lower value",1
same,normalized growth,"locus YNR049C, strain mso1, stronger effect = lower value",1
same,normalized growth,"locus YNR052C, strain pop2, stronger effect = lower value",0.992
same,normalized growth,"locus YOL006C, strain TOP1, stronger effect = lower value",0.918
same,normalized growth,"locus YOL012C, strain htz1",0.782
same,normalized growth,"locus YOL147C, strain pex11, stronger effect = lower value",0.995
same,normalized growth,"locus YOR001W, strain rrp6, stronger effect = lower value",1
same,normalized growth,"locus YOR061W, strain CKA2, stronger effect = lower value",0.998
same,normalized growth,"locus YOR069W, strain VPS5, stronger effect = lower value",0.998
same,normalized growth,"locus YOR070C, strain gyp1, stronger effect = lower value",0.993
same,normalized growth,"locus YOR080W, strain dia2, stronger effect = lower value",0.992
same,normalized growth,"locus YOR083W, strain WHI5, stronger effect = lower value",1
same,normalized growth,"locus YOR106W, strain vam3, stronger effect = lower value",1.02
same,normalized growth,"locus YOR136W, strain idh2, stronger effect = lower value",0.976
same,normalized growth,"locus YOR144C, strain elg1, stronger effect = lower value",1.01
same,normalized growth,"locus YOR184W, strain ser1, stronger effect = lower value",0.992
same,normalized growth,"locus YOR231W, strain MKK1, stronger effect = lower value",1.02
same,normalized growth,"locus YOR265W, strain rbl2, stronger effect = lower value",1.01
same,normalized growth,"locus YOR270C, strain vph1, stronger effect = lower value",1.02
same,normalized growth,"locus YOR290C, strain snf2, stronger effect = lower value",0.955
same,normalized growth,"locus YOR316C, strain cot1, stronger effect = lower value",0.98
same,normalized growth,"locus YPL051W, strain arl3, stronger effect = lower value",1.01
same,normalized growth,"locus YPL055C, strain LGE1, stronger effect = lower value",1
same,normalized growth,"locus YPL078C, strain atp4, stronger effect = lower value",1.01
same,normalized growth,"locus YPL106C, strain sse1, stronger effect = lower value",1.02
same,normalized growth,"locus YPL240C, strain hsp82, stronger effect = lower value",0.992
same,normalized growth,"locus YPL256C, strain CLN2, stronger effect = lower value",1
same,normalized growth,"locus YPR119W, strain clb2, stronger effect = lower value",0.966
same,normalized growth,"locus YPR141C, strain kar3, stronger effect = lower value",0.969
same,normalized growth,"locus YPR163C, strain tif3, stronger effect = lower value",0.997
same,normalized growth,"locus YPR167C, strain met16, stronger effect = lower value",0.976
same,normalized growth,"strain wtn01, stronger effect = lower value",0.957
